# Reference: PubChem BioAssay
# “And” between values parts separate entries of the source, which are not always exact repeats. Identical values can stand only once. A structure can be active in one record and inactive in another. The source made the active and inactive calls.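 How the source made its calls, unless noted: active means thallium flux through the channel raised or lowered by more than 3 SD from vehicle-only wells, actives on both sides; inactive means the rest.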
# Columns and labels:
# [1] = stimulators of nuclear beta-catenin in C2C12, primary screen, imaging, WNT3A-conditioned medium, mouse C2C12, NPC library (AID 1117326; in the data active means nuclear beta-catenin stimulation mostly above about 4.2%, no sharp cut-off; inactive means mostly below about 10%); conditions: stronger effect = higher value
# [2] = stimulators of insulin release from INS-1E, primary screen, cell-based, 5 mM glucose, NPC library (AID 1117329;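 active means compound raises insulin release from rat beta cells at 5 mM glucose, no numeric limit stated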); conditions: rat INS-1E insulin secretion, at 10 µM, stronger effect = higher value
# [3] = growth inhibition of GSK3B-pretreated HCT116 cells – cell-based, CellTiter-Glo, 0.2 to 20 µM (AID 1117336;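 active means compounds lowering colon cancer cell viability after pretreatment blocking the GSK3B kinase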); conditions: HCT116 viability after GSK3B inhibitor, at 20 µM, stronger effect = higher value
# [4] = inhibition of endothelial tube formation, primary screen, imaging, VEGF stimulated, CD31 staining, tube area, NPC library (AID 1117340;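 active means compound that reduces growth-factor-driven endothelial tube area in a mixed cell culture, no cutoff stated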); conditions: VEGF-stimulated ADSC/ECFC co-culture, at 10 µM, stronger effect = higher value
# [5] = glucagon-like peptide 1 release enhancers, primary assay, NCI-H716 cell line, NPC library (AID 1117341;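 active means compound raises GLP1 secretion from the human gut endocrine cells, with no numeric limit stated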); conditions: NCI-H716 cells, at 10 µM, stronger effect = higher value
# [6] = HCT116 colon cancer cell growth inhibition, primary screen, CellTiter-Glo luminescence, NPC library (AID 1117342;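 active means compounds that lower survival of HCT116 colon cancer cells in the luminescence readout, no numeric limit stated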); conditions: at 20 µM (top of the series)
# [7] = CellTiter-Glo luminescent readout of SW480 viability loss, NPC library primary (AID 1117343;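 active means compounds that lower viability of the colon cancer cells in the luminescence readout, with no numeric limit stated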); conditions: CellTiter-Glo luminescence; at 20 µM (top of the series)
# [8] = decreased DLD-1 cellular survival, CellTiter-Glo luminescent readout, NPC compound collection, primary HTS (AID 1117346;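 active means compounds that lower survival of DLD-1 colon cancer cells in the luminescence readout, no cutoff given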); conditions: DLD-1 viability, CellTiter-Glo luminescence; at 20 µM (top of the series)
# [9] = target: 6-phosphogluconate dehydrogenase, decarboxylating (Homo sapiens) (UniProt P52209); experiment: 6PGD enzyme inhibitors, primary screen, biochemical, human, recombinant enzyme, NADPH absorbance (AID 1159550;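 active means at least 20% inhibition of 6-phosphogluconate dehydrogenase activity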); conditions: recombinant 6PGD, NADPH absorbance 341 nm; at 10 µM; stronger effect = higher value
# [10] = modulation of C. elegans fzo-1 (AID 1259413; call rule not given here;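 further: fzo-1 mutant C. elegans worms in liquid wells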); conditions: C. elegans fzo-1 modulator screen, mean read-out; stronger effect = higher value
# [11] = differential killing of epithelial or mesenchymal cells, primary screen, imaging, PC-3E GFP, TEM4-18 mCherry, co-culture (AID 1345086;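 active means compounds killing one labelled cell type while sparing the other, by normalised counts and ratio limits, not self-fluorescent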;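 on all read-outs here: cells exposed to compound for 72 h before imaging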;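 on red/green cell ratio (normalised): normalised mesenchymal count divided by normalised epithelial count so high means epithelial killing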); conditions: imaging cell counts, at 1 µM; for red/green cell ratio (normalised): actives lie on both sides, counts scaled to control wells, 1 = unselective
# [12] = sensitizers of A549 cells to miR-34 induction, primary screen, imaging, A549 dox-inducible miR-34, nuclei and caspase counts (AID 1347080;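 active means compounds whose cell count with miR-34 switched on is under 0.7 times the count with it off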); conditions: A549 miR-34 inducible, Hoechst nuclei count, 48 h
# [13] = survival rescue of mitochondrial mutant cells in low glucose, primary screen, MELAS cybrids, Rieske KO mouse fibroblasts, CellTiter-Glo (AID 1508586;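 active means mean z-score across replicates of 1.96 or higher in either the MELAS or the Rieske mutant cell line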;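 further: z relative to plate mean and SD of compound and empty wells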)
# [14] = target: NAD(+) hydrolase SARM1 (Homo sapiens) (UniProt Q6SZW1); experiment: SARM1 TIR NADase inhibitors, cell lysate, NAD-Glo luminescence (AID 1508614;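 active means compound whose remaining NAD level is above about 45 nM, limit read from the data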); conditions: SAM-TIR HEK293T lysate NADase, at 1 µM, stronger effect = higher value
# [15] = target: Mitogen-activated protein kinase 7 (Homo sapiens) (UniProt Q13164); experiment: ERK5 transactivation activators in reporter cells, primary screen, cell-based, HTS (AID 1508626;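 active means luciferase signal above three times the same-plate solvent-only control wells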;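 further: luciferase driven by Gal4-ERK5 fusion binding five Gal4 sites before minimal TATA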); conditions: HeLa Gal4-ERK5 transactivation, 18 h, at 5 µM, stronger effect = higher value
# F380Y = experiment: modulators of BK channel variants, profiling panel, selectivity assay, cell-based, U2OS BacMam, thallium flux, beta subunits (AID 1259406); conditions: at 30 µM;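 further: initial slope of Thallos dye fluorescence rise after thallium is added; log ratio against the mean of 0.3% DMSO vehicle wells on the same plate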
# F380Y/beta1 = experiment: as above; conditions: at 30 µM
# F380Y/beta2Delta = experiment: as above; conditions: at 30 µM
# [16] = measured here: epithelial PC-3E GFP cell survival
# [17] = measured here: mesenchymal TEM4-18 mCherry cell survival
# [18] = stronger effect = lower value, cell number ratio, induced over uninduced
# [19] = measured here: relative caspase fold change +Dox/-Dox
# [20] = measured here: total cells with miR-34 induction, stronger effect = lower value
# [21] = measured here: total cells without miR-34 induction
# [22] = MELAS cybrid survival, CellTiter-Glo 48 h, stronger effect = higher value
# [23] = Rieske KO mouse fibroblast survival, CellTiter-Glo 72 h
# Chain of Mitogen-activated protein kinase 7 (Homo sapiens) (Q13164 whole entry, looked up, the tested form may be a part): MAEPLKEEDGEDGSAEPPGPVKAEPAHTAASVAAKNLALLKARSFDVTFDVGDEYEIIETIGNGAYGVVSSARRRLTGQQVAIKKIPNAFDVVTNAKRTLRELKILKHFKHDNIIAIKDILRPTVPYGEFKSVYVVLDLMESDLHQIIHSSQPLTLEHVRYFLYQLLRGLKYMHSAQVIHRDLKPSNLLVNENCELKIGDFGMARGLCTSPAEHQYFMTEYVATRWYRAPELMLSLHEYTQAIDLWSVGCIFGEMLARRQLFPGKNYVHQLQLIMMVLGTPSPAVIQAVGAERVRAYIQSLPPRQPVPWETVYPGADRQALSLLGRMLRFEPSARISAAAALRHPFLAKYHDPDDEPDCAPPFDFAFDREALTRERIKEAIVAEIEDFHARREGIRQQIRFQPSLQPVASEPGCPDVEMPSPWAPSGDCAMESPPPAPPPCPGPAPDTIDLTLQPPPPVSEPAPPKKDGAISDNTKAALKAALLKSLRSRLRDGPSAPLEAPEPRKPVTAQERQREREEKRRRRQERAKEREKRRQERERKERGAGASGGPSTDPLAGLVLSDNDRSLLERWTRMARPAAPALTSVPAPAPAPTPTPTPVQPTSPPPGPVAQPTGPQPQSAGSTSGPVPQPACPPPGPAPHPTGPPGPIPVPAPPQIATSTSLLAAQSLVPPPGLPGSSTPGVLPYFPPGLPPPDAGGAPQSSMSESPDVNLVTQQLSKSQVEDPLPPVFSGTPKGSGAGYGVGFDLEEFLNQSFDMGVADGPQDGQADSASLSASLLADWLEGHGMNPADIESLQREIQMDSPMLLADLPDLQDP
# Chain of NAD(+) hydrolase SARM1 (Homo sapiens) (Q6SZW1 whole entry, looked up, the tested form may be a part): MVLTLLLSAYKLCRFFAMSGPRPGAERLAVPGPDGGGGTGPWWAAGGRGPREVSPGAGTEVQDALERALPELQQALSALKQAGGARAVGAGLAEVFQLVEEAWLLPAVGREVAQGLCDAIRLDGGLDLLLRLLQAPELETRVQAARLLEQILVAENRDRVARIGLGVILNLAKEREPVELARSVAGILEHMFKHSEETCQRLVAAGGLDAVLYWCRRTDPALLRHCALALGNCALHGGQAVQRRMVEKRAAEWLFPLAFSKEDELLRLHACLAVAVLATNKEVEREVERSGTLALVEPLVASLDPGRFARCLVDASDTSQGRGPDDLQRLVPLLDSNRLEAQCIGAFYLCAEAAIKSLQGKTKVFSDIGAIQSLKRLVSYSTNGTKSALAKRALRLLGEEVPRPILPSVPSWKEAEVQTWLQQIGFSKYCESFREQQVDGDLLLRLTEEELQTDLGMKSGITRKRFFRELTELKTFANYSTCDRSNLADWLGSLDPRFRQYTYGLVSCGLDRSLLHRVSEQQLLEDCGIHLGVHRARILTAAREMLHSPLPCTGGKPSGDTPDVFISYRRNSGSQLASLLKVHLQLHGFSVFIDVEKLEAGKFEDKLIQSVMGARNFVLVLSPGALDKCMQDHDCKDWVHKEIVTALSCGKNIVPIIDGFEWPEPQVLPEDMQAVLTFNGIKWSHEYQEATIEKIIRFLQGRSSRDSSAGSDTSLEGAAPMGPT
# Chain of 6-phosphogluconate dehydrogenase, decarboxylating (Homo sapiens) (P52209 whole entry, looked up): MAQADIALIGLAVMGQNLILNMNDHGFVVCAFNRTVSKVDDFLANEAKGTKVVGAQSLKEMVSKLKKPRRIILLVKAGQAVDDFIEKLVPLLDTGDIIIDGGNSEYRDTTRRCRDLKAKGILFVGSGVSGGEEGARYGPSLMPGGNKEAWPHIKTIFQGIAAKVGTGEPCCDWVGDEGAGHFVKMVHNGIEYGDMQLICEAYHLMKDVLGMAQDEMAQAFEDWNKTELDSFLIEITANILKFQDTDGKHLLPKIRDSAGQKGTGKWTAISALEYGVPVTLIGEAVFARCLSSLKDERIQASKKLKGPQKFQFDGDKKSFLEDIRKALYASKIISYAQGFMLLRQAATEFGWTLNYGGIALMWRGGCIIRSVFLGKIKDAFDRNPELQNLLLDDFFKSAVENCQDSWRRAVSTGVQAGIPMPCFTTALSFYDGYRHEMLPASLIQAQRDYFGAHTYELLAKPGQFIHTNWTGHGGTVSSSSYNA
compound,measurement,setting,value
COc1ccc(OC)c(C(O)CNC(=O)CN)c1 (stereo not drawn),nuclear beta-catenin stimulation,[1]; at 10 µM,3.8% (inactive)
same,nuclear beta-catenin stimulation,"[1]; stimulation, at 2 µM",4.9%
same,insulin secretion stimulation,[2],2.7% (inactive)
same,viability decrease,[3],17.9% (inactive)
same,tube area decrease,[4],-15.2% (inactive)
same,GLP1 secretion stimulation,[5],0.7% (inactive)
same,inhibition of viability,[6],-0.9% (inactive)
same,viability decrease (inhibition),[7],-26.4% (inactive)
same,viability decrease (inhibition),[8],0.7% (inactive)
same,inhibition,[9],-19.4% (inactive)
same,mean signal,[10],239 (inactive)
same,red/green cell ratio (normalised),[11],1.18 (inactive)
same,normalised cell number,[11]; [16],1.01
same,normalised cell number,[11]; [17],1.2
same,fold change,[12]; [18],0.924 (inactive) and 0.912 (inactive) and 0.855 (inactive)
same,fold change,[12]; [19],2.18 and 0.75 and 3.91
same,cell count,[12]; [20],9350 and 8590 and 11100
same,cell count,[12]; [21],10100 and 9420 and 12900
same,z-score,[13]; [22],0.0363 (inactive)
same,z-score,[13]; [23],-0.177
same,remaining NAD,[14],10 nM (inactive)
same,luciferase signal,[15],124 AU (inactive)
same,log fold change Tl+ flux,F380Y,-0.028 (inactive)
same,log fold change Tl+ flux,F380Y/beta1,0.0228 (inactive)
same,log fold change Tl+ flux,F380Y/beta2Delta,-0.0267 (inactive)
COC1=CC(=O)C[C@@H](C)[C@]12Oc1c(Cl)c(OC)cc(OC)c1C2=O,nuclear beta-catenin stimulation,[1]; at 10 µM,1.9% (inactive)
same,nuclear beta-catenin stimulation,"[1]; stimulation, at 2 µM",0.3%
same,insulin secretion stimulation,[2],6.2% (inactive)
same,viability decrease,[3],38.4% (inactive)
same,tube area decrease,[4],24.2% (inactive)
same,GLP1 secretion stimulation,[5],0.1% (inactive)
same,inhibition of viability,[6],43.7% (inactive)
same,viability decrease (inhibition),[7],64.1% (active)
same,viability decrease (inhibition),[8],20% (inactive)
same,inhibition,[9],1.41% (inactive)
same,mean signal,[10],231 (inactive)
same,red/green cell ratio (normalised),[11],0.76 (inactive)
same,normalised cell number,[11]; [16],1.41
same,normalised cell number,[11]; [17],1.07
same,fold change,[12]; [18],1.07 (inactive) and 0.956 (inactive) and 0.943 (inactive)
same,fold change,[12]; [19],2.5 and 0.98 and 2.02
same,cell count,[12]; [20],6100 and 6900 and 8710
same,cell count,[12]; [21],5720 and 7210 and 9240
same,z-score,[13]; [22],1.78 (inactive)
same,z-score,[13]; [23],0.726
same,remaining NAD,[14],10 nM (inactive)
same,luciferase signal,[15],104 AU (inactive)
same,log fold change Tl+ flux,F380Y,0.00739 (inactive)
same,log fold change Tl+ flux,F380Y/beta1,-0.046 (inactive)
same,log fold change Tl+ flux,F380Y/beta2Delta,0.0194 (inactive)
Nc1ncn([C@@H]2O[C@H](CO)[C@@H](O)[C@H]2O)c(=O)n1,nuclear beta-catenin stimulation,[1]; at 10 µM,21.7% (inactive)
same,nuclear beta-catenin stimulation,"[1]; stimulation, at 2 µM",1.8%
same,insulin secretion stimulation,[2],0.5% (inactive)
same,viability decrease,[3],83.3% (active)
same,tube area decrease,[4],66.1% (active)
same,GLP1 secretion stimulation,[5],-0.3% (inactive)
same,inhibition of viability,[6],94.3% (active)
same,viability decrease (inhibition),[7],113% (active)
same,viability decrease (inhibition),[8],91% (active)
same,inhibition,[9],4.17% (inactive)
same,mean signal,[10],231 (inactive)
same,red/green cell ratio (normalised),[11],0.99 (inactive)
same,normalised cell number,[11]; [16],0.83
same,normalised cell number,[11]; [17],0.82
same,fold change,[12]; [18],0.885 (inactive) and 0.737 (inactive) and 0.556 (active)
same,fold change,[12]; [19],3.44 and 3.26 and 2.98
same,cell count,[12]; [20],1630 and 1960 and 3690
same,cell count,[12]; [21],1840 and 2660 and 6640
same,remaining NAD,[14],10 nM (inactive)
same,luciferase signal,[15],60 AU (inactive)
same,log fold change Tl+ flux,F380Y,-0.0337 (inactive)
same,log fold change Tl+ flux,F380Y/beta1,-0.0139 (inactive)
same,log fold change Tl+ flux,F380Y/beta2Delta,0.0239 (inactive)
